Records with an inconclusive call do not appear. Active and inactive are the calls of the source. Rule for the calls, unless noted: active = hit-call score of the fitted dose curve at least 0.9, where 1 is the maximum; inconclusive = response in the unintended direction; inactive = score below 0.9.
Assays:
[1] = ATG_TAL_CIS: Attagene CIS-FACTORIAL HepG2 Assay for human TAL Basal Promoter (AID 2282966; active = hit-call score of the fitted dose curve at least 0.9, where 1 is the maximum; inactive = score below 0.9;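 note: background control endpoint measuring basal TAL promoter reporter mRNA not a specific factor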); conditions: HepG2 Attagene cis-factorial TAL promoter reporter; actives raise or lower the signal
Summary of the method: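 Background-control endpoint: basal TAL promoter reporter transcripts in transiently transfected HepG2, measured 24 h after dosing. Read-out by RT-PCR with fluorescent primer extension and capillary electrophoresis; gain or loss of signal fitted relative to DMSO.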

[2] = ATG_TGFb_CIS: Attagene CIS-FACTORIAL HepG2 Assay for human Transforming Growth Factor (TGF) (AID 2282967; active = hit-call score of the fitted dose curve at least 0.9, where 1 is the maximum; inactive = score below 0.9); conditions: HepG2 Attagene CIS TGFb reporter, mRNA transcription; actives raise or lower the signal
Summary of the method: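 Multiplexed cis-reporter HepG2 system, 24 h treatment; mRNA induction read by fluorescence after RT-PCR and CE; DMSO negative control, bidirectional curve fitting.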

[3] = ATG_VDRE_CIS: Attagene CIS-FACTORIAL HepG2 Assay for human Vitamin D Receptor Element (VDRE) (AID 2282968; active = hit-call score of the fitted dose curve at least 0.9, where 1 is the maximum; inactive = score below 0.9); conditions: HepG2 VDRE cis-reporter transcription, actives raise or lower the signal
Summary of the method: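 Transfected HepG2 reporter cells, chemical treatment 24 h. RNA isolated, cDNA amplified with reporter-specific primers, products analysed by capillary electrophoresis. Endpoint fitted in both directions versus DMSO.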

[4] = target: Steroid hormone receptor ERR1 (Homo sapiens) (UniProt P11474); assay: ATG_ERRa_TRANS: Attagene TRANS-FACTORIAL HepG2 Assay for human Estrogen-Related Receptor alpha (ERRa) (AID 2282971); conditions: HepG2 Attagene TRANS reporter, ERRa transactivation
Summary of the method: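 Reporter transcripts from ERRa-Gal4 chimera activity measured in transiently transfected human HepG2 cells 24 hours after dosing, using RT-PCR with 6-FAM primer extension, HpaI digestion and capillary electrophoresis; DMSO is baseline.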

[5] = target: X-box-binding protein 1 (Homo sapiens) (UniProt P17861); assay: ATG_Xbp1_CIS: Attagene CIS-FACTORIAL HepG2 Assay for human X-box Binding Protein 1 (XBP1) (AID 2282972; active = hit-call score of the fitted dose curve at least 0.9, where 1 is the maximum; inactive = score below 0.9); conditions: HepG2 XBP1 cis-element reporter, Attagene multiplex; actives raise or lower the signal
Summary of the method: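 Read-out: fluorescent reporter mRNA fragments resolved by capillary electrophoresis after RT-PCR. Human HepG2 liver cells carried transfected cis-promoter reporter units and were exposed to chemicals for 24 hours. Gain or loss of signal fitted relative to DMSO baseline.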

[6] = target: Estrogen-related receptor gamma (Homo sapiens) (UniProt P62508); assay: ATG_ERRg_TRANS: Attagene TRANS-FACTORIAL HepG2 Assay for human Estrogen-Related Receptor gamma (ERRg) (AID 2282977); conditions: HepG2 Attagene TRANS reporter, ERRg transactivation;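 note: hits increase reporter signal over DMSO so potencies reflect activators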
Summary of the method: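 Readout: fluorescent reporter-mRNA fragments resolved by capillary electrophoresis after RT-PCR and HpaI cut. Cells: transiently transfected HepG2 carrying GAL4-UAS reporters driven by exogenous NR-Gal4 chimeras, dosed 24 h. Activity fitted upward relative to DMSO baseline.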

[7] = target: Bile acid receptor (Homo sapiens) (UniProt Q96RI1); assay: ATG_FXR_TRANS: Attagene TRANS-FACTORIAL HepG2 Assay for Farnesoid X Receptor (FXR) (AID 2282979); conditions: HepG2 Attagene TRANS FXR-GAL4 reporter transcription;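 note: hits raise reporter mRNA above DMSO so AC50 marks FXR activation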
Summary of the method: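 Reporter transcripts from transfected HepG2 cells were measured 24 h after dosing, using RT-PCR with capillary electrophoresis of 6-FAM-labelled fragments. The read-out reflects activity of exogenous FXR-Gal4 chimera on GAL4-UAS units, with induction relative to DMSO.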

[8] = target: Hepatocyte nuclear factor 4-alpha (Homo sapiens) (UniProt P41235); assay: ATG_HNF4a_TRANS: Attagene TRANS-FACTORIAL HepG2 Assay for human Hepatocyte Nuclear Factor 4 alpha (HNF4a) (AID 2282982); conditions: HepG2 HNF4a transactivation reporter, mRNA readout
Summary of the method: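 Using HepG2 liver cells transfected with GAL4-UAS reporter units, chemical-induced mRNA increases were assessed after 24 hours. Fluorescent RT-PCR fragments were separated by capillary electrophoresis and compared with DMSO negative controls.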

[9] = ATG_M_06_TRANS: Attagene TRANS-FACTORIAL HepG2 Assay for M06 Transcription Factor (Internal Marker) (AID 2282983); conditions: HepG2 Attagene TRANS M06 internal marker reporter;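 note: reporter transcript level by RT-PCR then capillary electrophoresis fluorescence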
Summary of the method: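 Background-control reporter readout: after 24 h chemical exposure of transiently transfected HepG2 (GAL4-UAS reporter units), mRNA quantified by RT-PCR with fluorescent labeling and capillary electrophoresis. Gain-of-signal fitting against DMSO baseline.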

[10] = ATG_M_32_TRANS: Attagene TRANS-FACTORIAL HepG2 Assay for M32 Transcription Factor (Internal Marker) (AID 2282984); conditions: HepG2 Attagene TRANS M32 internal marker reporter
Summary of the method: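 Fluorescence-detected mRNA induction, HepG2 liver cells, 24 h after dosing. Multiple GAL4-UAS reporter units introduced by transient transfection; background-control endpoint analysed for gain of signal against DMSO.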

[11] = target: Nuclear receptor subfamily 4 group A member 2 (Homo sapiens) (UniProt P43354); assay: ATG_NURR1_TRANS: Attagene TRANS-FACTORIAL HepG2 Assay for human Nuclear Receptor Related Protein 1 (NURR1) (AID 2282985); conditions: HepG2 Attagene TRANS reporter, mRNA readout
Summary of the method: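 Chimeric NR-Gal4 proteins were expressed in human HepG2 cells bearing GAL4-UAS reporter units, and induced reporter mRNA was quantified 24 h post-dosing by RT-PCR and capillary electrophoresis.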

[12] = target: Transcriptional activator Myb (Homo sapiens) (UniProt P10242); assay: ATG_Myb_CIS: Attagene CIS-FACTORIAL HepG2 Assay for human Myeloblastosis (Myb) Proto-Oncogene Transcription Factor (AID 2282986; active = hit-call score of the fitted dose curve at least 0.9, where 1 is the maximum; inactive = score below 0.9); conditions: HepG2 Attagene CIS-FACTORIAL Myb reporter transcription; actives raise or lower the signal
Summary of the method: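 Fluorescence signals from capillary electrophoresis of RT-PCR-amplified reporter cDNA give the read-out. Cells: HepG2 transfected with multiple cis-regulated reporter units. Exposure lasts 24 hours; DMSO defines baseline for gain or loss of signal.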

[13] = target: Nuclear respiratory factor 1 (Homo sapiens) (UniProt Q16656); assay: ATG_NRF1_CIS: Attagene CIS-FACTORIAL HepG2 Assay for human Nuclear Respiratory Factor 1 (NRF1) Orphan Gene (AID 2282987; active = hit-call score of the fitted dose curve at least 0.9, where 1 is the maximum; inactive = score below 0.9); conditions: HepG2 NRF1 cis-element reporter, Attagene multiplex; actives raise or lower the signal
Summary of the method: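 Transcriptional reporter readout, one component of a 52-endpoint multiplexed HepG2 panel. Exposure 24 h; mRNA detected via RT-PCR and fluorescent capillary electrophoresis; fitting in both directions against DMSO.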

[14] = ATG_M_19_TRANS: Attagene TRANS-FACTORIAL HepG2 Assay for M19 Transcription Factor (Internal Marker) (AID 2282974); conditions: HepG2 Attagene TRANS-FACTORIAL M19 internal marker reporter
Summary of the method: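 Measured here: internal-marker reporter transcript from HepG2 cells transfected with MRTUs, harvested at 24 h. cDNA PCR products were 6-FAM labelled by primer extension, cut with HpaI for 2 h at 37 C, and resolved by CE.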

[15] = ATG_GAL4_TRANS: Attagene TRANS-FACTORIAL HepG2 Assay for GAL4 (Internal Marker) (AID 2282976); conditions: HepG2 Attagene TRANS GAL4 internal marker reporter
Summary of the method: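 In transfected human HepG2 liver cells dosed 24 h, GAL4 reporter mRNA serves as a baseline marker. Detection by RT-PCR with fluorescent capillary electrophoresis, activity fitted upward relative to DMSO.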

[16] = target: Oxysterols receptor LXR-alpha (Homo sapiens) (UniProt Q13133); assay: ATG_LXRa_TRANS: Attagene TRANS-FACTORIAL HepG2 Assay for human Liver X Receptor alpha (LXRa) (AID 2282980); conditions: HepG2 Attagene TRANS reporter, LXRa transactivation
Summary of the method: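 Chemical-induced reporter mRNA measured by RT-PCR with fluorescent labelling and capillary electrophoresis after 24 h dosing of transiently transfected HepG2 cells expressing exogenous NR-Gal4 chimeras; increases scored against DMSO baseline.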

[17] = target: Nuclear receptor subfamily 1 group I member 3 (Homo sapiens) (UniProt Q14994); assay: ATG_CAR_TRANS: Attagene TRANS-FACTORIAL HepG2 Assay for human Constitutive Androstane Receptor (CAR) (AID 2282969); conditions: HepG2 Attagene TRANS-FACTORIAL CAR reporter;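 note: activators raise reporter mRNA above DMSO so AC50 marks induction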
Summary of the method: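 Steps: transient transfection of HepG2 with multiple GAL4-UAS reporter units; 24 h compound incubation; RNA isolation, RT-PCR, 6-FAM primer extension, HpaI digest; capillary electrophoresis. Gain-of-signal relative to DMSO negative control.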

[18] = target: Estrogen receptor (Homo sapiens) (UniProt P03372); assay: ATG_ERa_TRANS: Attagene TRANS-FACTORIAL HepG2 Assay for human Estrogen Receptor alpha (ERa) (AID 2282970); conditions: HepG2 Attagene TRANS ERa GAL4 reporter, mRNA
Summary of the method: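 Reporter transcripts were measured 24 h after dosing by RT-PCR with fluorescent primer extension and capillary electrophoresis. The system is transiently transfected HepG2 expressing exogenous NR-Gal4 chimeras driving GAL4-UAS reporters; DMSO is the baseline.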

[19] = target: Glucocorticoid receptor (Homo sapiens) (UniProt P04150); assay: ATG_GR_TRANS: Attagene TRANS-FACTORIAL HepG2 Assay for human Glucocorticoid Receptor (GR) (AID 2282978); conditions: HepG2 Attagene TRANS GR reporter, mRNA transcription;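 note: activators score as hits since higher reporter transcript over DMSO is fitted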
Summary of the method: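 Measurement of GAL4-UAS-driven reporter mRNA in human HepG2 liver cells 24 h post-dosing, using RT-PCR with fluorescent labelling and capillary electrophoresis; the transfected constructs report exogenous NR-GAL4 chimera activity, fitted upward against DMSO.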

[20] = target: Oxysterols receptor LXR-beta (Homo sapiens) (UniProt P55055); assay: ATG_LXRb_TRANS: Attagene TRANS-FACTORIAL HepG2 Assay for human Liver X Receptor beta (LXRb) (AID 2282981); conditions: HepG2 Attagene TRANS GAL4-LXRb reporter, mRNA
Summary of the method: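 Liver-derived HepG2 cells transfected with Gal4-responsive reporters were dosed for 24 h. Activation was scored as rise in reporter mRNA, by RT-PCR and capillary electrophoresis, above DMSO baseline.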

Measured: AC50

Chain of Nuclear respiratory factor 1 (Homo sapiens) (Q16656 whole entry, looked up): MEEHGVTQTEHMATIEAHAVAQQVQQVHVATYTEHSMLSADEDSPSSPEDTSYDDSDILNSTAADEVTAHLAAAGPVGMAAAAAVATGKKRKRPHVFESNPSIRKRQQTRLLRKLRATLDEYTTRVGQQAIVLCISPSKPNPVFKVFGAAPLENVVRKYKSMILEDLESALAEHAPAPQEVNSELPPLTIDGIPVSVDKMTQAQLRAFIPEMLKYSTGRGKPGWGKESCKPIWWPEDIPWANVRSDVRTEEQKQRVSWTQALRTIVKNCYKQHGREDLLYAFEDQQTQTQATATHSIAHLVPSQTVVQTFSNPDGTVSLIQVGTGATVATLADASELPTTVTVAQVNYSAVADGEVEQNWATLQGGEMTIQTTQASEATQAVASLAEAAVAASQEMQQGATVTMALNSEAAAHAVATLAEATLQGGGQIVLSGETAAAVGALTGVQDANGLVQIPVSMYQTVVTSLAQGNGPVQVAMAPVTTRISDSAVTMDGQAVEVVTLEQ
Chain of Transcriptional activator Myb (Homo sapiens) (P10242 whole entry, looked up): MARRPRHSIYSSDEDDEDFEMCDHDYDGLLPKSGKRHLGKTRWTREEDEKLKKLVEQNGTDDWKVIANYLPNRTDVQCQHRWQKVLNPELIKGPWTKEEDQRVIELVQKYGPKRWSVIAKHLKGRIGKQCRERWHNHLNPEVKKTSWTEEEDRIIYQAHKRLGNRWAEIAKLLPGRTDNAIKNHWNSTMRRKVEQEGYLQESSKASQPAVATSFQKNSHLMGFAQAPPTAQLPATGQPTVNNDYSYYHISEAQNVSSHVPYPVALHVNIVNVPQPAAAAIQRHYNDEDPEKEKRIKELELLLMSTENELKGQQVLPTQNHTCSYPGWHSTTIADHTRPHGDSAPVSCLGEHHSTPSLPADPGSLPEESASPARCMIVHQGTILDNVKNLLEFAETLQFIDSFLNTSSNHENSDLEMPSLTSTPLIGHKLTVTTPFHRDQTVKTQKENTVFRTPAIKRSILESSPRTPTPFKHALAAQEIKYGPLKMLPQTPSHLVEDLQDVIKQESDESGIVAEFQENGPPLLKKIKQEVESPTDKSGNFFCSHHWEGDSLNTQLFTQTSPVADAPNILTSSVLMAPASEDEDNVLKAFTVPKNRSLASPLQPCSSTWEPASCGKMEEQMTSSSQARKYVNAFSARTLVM
Chain of Estrogen receptor (Homo sapiens) (P03372 whole entry, looked up, the tested form may be a part): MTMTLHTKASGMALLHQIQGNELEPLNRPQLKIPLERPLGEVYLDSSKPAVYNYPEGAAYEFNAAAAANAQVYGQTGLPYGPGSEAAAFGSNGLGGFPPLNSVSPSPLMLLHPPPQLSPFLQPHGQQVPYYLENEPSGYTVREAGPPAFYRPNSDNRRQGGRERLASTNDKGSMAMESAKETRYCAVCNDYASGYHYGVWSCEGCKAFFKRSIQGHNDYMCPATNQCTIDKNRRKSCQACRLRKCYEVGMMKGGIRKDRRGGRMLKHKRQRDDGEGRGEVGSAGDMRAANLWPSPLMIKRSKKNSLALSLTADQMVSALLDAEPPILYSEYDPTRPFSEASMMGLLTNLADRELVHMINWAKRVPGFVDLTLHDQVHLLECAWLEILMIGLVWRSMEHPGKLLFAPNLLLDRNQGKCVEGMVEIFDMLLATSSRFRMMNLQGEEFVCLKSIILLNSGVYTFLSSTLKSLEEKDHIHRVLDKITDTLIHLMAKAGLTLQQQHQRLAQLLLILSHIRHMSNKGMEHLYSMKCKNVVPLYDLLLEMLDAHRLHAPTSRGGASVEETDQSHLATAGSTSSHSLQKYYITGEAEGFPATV
Chain of Bile acid receptor (Homo sapiens) (Q96RI1 whole entry, looked up, the tested form may be a part): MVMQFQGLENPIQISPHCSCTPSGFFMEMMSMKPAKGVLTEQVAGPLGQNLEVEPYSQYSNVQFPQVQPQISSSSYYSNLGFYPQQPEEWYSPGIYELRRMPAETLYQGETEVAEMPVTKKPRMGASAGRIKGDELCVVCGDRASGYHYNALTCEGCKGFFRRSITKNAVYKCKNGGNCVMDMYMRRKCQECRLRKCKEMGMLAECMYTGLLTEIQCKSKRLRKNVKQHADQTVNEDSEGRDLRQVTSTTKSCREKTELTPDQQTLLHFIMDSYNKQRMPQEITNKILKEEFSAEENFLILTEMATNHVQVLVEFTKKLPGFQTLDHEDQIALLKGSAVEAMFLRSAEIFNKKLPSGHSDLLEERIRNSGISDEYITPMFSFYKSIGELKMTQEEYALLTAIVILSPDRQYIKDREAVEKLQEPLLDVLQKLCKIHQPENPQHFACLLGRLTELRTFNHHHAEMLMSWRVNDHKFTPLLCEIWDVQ
Chain of Hepatocyte nuclear factor 4-alpha (Homo sapiens) (P41235 whole entry, looked up, the tested form may be a part): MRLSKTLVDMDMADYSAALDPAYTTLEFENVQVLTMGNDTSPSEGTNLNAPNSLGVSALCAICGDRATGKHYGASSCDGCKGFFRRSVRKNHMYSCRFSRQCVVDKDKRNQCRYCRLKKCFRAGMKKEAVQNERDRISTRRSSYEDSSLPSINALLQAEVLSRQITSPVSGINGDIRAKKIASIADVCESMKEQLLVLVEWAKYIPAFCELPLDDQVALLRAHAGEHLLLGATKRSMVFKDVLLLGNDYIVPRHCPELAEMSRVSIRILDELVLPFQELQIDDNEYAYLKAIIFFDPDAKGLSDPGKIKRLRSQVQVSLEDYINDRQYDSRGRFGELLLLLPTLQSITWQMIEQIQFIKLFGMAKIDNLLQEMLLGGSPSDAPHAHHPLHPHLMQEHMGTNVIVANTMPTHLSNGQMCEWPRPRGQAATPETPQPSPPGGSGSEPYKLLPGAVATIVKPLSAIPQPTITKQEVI
Chain of Nuclear receptor subfamily 1 group I member 3 (Homo sapiens) (Q14994 whole entry, looked up, the tested form may be a part): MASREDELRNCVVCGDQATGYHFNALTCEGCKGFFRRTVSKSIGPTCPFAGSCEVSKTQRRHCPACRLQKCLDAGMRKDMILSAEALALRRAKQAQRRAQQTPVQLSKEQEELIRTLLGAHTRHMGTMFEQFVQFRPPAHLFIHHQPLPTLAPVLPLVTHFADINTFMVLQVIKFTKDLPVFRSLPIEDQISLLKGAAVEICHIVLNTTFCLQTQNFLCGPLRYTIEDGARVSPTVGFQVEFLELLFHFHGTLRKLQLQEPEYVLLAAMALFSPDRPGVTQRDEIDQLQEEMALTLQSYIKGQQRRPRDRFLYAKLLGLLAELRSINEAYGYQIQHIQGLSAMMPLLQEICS
Chain of Oxysterols receptor LXR-alpha (Homo sapiens) (Q13133 whole entry, looked up, the tested form may be a part): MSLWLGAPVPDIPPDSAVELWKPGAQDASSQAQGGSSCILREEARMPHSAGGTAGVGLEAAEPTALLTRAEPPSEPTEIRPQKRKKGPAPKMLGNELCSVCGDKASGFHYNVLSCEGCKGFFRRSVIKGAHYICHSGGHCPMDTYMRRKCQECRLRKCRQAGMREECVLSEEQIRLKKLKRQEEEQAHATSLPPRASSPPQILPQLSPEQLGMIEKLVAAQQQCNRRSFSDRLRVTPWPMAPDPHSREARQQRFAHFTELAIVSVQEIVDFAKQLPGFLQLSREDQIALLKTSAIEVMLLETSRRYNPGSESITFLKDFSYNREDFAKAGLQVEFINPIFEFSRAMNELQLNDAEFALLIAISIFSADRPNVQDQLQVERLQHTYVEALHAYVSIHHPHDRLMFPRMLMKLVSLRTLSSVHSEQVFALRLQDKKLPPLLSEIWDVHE
Chain of Steroid hormone receptor ERR1 (Homo sapiens) (P11474 whole entry, looked up, the tested form may be a part): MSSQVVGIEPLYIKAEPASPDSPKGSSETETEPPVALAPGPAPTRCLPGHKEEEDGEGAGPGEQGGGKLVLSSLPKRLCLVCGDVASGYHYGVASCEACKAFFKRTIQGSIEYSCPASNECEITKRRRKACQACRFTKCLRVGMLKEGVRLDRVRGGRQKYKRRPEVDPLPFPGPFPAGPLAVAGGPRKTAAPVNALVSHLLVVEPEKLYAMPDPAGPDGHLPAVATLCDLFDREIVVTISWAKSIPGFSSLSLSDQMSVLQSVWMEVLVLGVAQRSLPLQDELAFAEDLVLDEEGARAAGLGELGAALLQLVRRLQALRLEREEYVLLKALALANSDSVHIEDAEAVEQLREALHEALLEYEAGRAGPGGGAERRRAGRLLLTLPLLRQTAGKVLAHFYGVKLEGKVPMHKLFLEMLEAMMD
Chain of X-box-binding protein 1 (Homo sapiens) (P17861 whole entry, looked up, the tested form may be a part): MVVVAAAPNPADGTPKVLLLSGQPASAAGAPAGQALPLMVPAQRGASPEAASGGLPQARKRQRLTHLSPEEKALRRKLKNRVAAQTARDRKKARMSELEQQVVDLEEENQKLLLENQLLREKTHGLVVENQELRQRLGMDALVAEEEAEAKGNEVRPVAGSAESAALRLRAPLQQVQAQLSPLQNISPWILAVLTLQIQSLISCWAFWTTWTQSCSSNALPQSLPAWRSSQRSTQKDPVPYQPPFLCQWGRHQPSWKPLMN
Chain of Nuclear receptor subfamily 4 group A member 2 (Homo sapiens) (P43354 whole entry, looked up, the tested form may be a part): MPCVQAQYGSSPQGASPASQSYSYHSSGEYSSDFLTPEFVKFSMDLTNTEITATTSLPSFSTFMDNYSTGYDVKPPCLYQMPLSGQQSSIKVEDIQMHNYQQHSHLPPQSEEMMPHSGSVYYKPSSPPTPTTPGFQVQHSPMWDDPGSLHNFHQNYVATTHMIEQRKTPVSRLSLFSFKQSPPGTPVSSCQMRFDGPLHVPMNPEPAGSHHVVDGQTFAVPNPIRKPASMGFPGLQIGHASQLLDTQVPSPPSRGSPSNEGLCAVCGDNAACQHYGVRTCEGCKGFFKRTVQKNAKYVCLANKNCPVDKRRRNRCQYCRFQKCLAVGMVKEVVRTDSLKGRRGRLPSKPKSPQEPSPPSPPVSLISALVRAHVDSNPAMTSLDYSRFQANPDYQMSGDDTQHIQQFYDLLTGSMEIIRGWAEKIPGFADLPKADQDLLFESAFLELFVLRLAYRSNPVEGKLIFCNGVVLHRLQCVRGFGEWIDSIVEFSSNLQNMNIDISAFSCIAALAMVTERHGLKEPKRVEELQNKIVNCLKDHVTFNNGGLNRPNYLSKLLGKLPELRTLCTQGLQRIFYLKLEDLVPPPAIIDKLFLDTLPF

C/C=C\C/C=C/CCCCCCCCOC(C)=O
active: [3] 30.1 µM | [5] 100 µM
not listed: [14] | [15] | [16] | [17] | [18] | [19] | [20]
inactive: all other assays above

CCCc1ccc(OC)cc1
inactive: [1] | [2] | [3] | [5] | [14] | [15] | [16] | [8] | [10] | [12] | [13]

O=C(c1ccc(O)cc1)c1ccc(O)cc1O
active: [18] 1.03 µM
not listed: [3] | [4] | [6] | [7] | [8] | [11] | [13] | [20]
inactive: all other assays above

O=C1CCCCCCCCCCCCCCCO1
not listed: [3] | [6] | [8] | [14] | [15] | [19]
inactive: all other assays above

O=C(Nc1ccccc1SSc1ccccc1NC(=O)c1ccccc1)c1ccccc1
not listed: [3] | [6] | [7] | [9] | [15] | [19]
inactive: all other assays above

O=C1OC(=O)c2cc(Oc3ccc4c(c3)C(=O)OC4=O)ccc21
inactive: [1] | [2] | [3] | [5] | [15] | [7] | [20] | [8] | [9] | [13]

CC=CC(F)(F)C(F)(F)C(F)(F)F
not listed: [4] | [7] | [11] | [13] | [14] | [17] | [18] | [19]
inactive: all other assays above

O=S(=O)(O)CC(O)CCl (stereo not drawn)
inactive: [1] | [2] | [3] | [5] | [15] | [20] | [8] | [9] | [10] | [12] | [13]

CCOC(F)(F)C(F)(F)C(F)(F)C(F)(F)F
not listed: [4] | [6] | [8] | [14] | [17] | [18] | [19] | [20]
inactive: all other assays above

C=CC(=O)OCCOC(=O)C=C
inactive: [1] | [2] | [5] | [8] | [9] | [10] | [12] | [13]
active: [3] 10.5 µM

CCOC(=O)NNc1nncc2ccccc12
inactive: [1] | [2] | [3] | [5] | [15] | [7] | [8] | [9] | [10] | [13]
